Whole data set: some 2,300 sequences, median “median log2 fold change of GCK-ALFA target abundance (FLAG IP / Myc IP barcode read proportion)” near 0.095, cut for the lowest 2% near -0.47. This is one part of a sample in which the lowest values are shown more often than they occur.
B1: LC3A_3_1549 (protein)
chain: MEELLEETLKRLKEAGASEEVIEAVRKALQALIDRGYEEALKEFAREVEELIGLPDEILLDFAEEVLRAIEEEDLNEEELIERIKEIATIAKNEGEIIEL
B2: LC3A_28_855 (protein)
chain: SETRKSIEEAREELEKAREAKEPAVITVTVTSDVTEEEVEEVIELIKEAAEASKEVPDLTLIIDFEGEIDPEHLNRITDAADEAIKKNPKLNVIFALDEE
B3: LC3A_147_414 (protein)
chain: TVVEIDILVKSKEAVEKIKERMKEIVKELKAKGYKVKLEIKVEEVEPGVYLVDITIEIEAETKEDAEAAANFVLDKIDEMEEELKDEILGSLISVEIEEK
B4: LC3A_127_214 (protein)
chain: EKEKLIKELLELIRKAQELLAKPDYDLEEIRKLLEEAIKVAKELLKLDERFKPVLEDLESALKLVDQMENLSPAEQEEARERVSMLLDGAEIELLSLELK
B5: LC3A_147_516 (protein)
chain: YKVTVEIDLLLKNSKELAEEMAEEIKEYLESKGYEVEVELEFEEDEDGTIFAKITITVKAETKEEAEKVANEVLEKIDELLEKYKDKILGALISVSIEEE
B6: LC3A_147_517 (protein)
chain: YLVEVEIDMLLKNSKELAEEIAKEIEERLKEKGYKVEVELEFEEDEDGTIFADITIKVEAETLEEAKEVANEILDIIDELLEKNKDKILGALISVSITKK
B7: LC3A_132_295 (protein)
chain: MEEKAEKYLKELKALIAAAKANIDDDAKVTALLKEIEAKIEEAEKELTPEEVAKVFEEVADELWALSQVFDAAGKEQLALEADGLAIEAASLALRAKEKI
B8: LC3A_45_1925 (protein)
chain: MWEATLDVLVPRELAEKAYATAKELMAELEAEHGPDLRVDWATLDESYAASKDEEDVYLEIRIYHPDEQVALDAADRLEDELNAALGGKASSIISLKKLP
B9: LC3A_free_8_2533 (protein)
chain: KREEFVNKALELLDEFEEEIRKKAKELGLDELDILDLELLIGSLKIEVVELRDKPMEEILKTIEEGLEEIIEEAKELSEELAEKVEELAEEILEELKEMM
B10: LC3A_147_503 (protein)
chain: YLLKVDIDIIVKNAEEEVKKMVEEIEEELKKKGFEVKVKINIEQLDENTTYISINIEVKAKTKEEAEEAANYIIDKFDKYLEENKDKILGALISVEIEKE
B11: LC3A_28_660 (protein)
chain: SATREAADAAIAAARAAAARGEPAVITLTVTGDATPEDIDYVLAALEEIAAILAPIPGSAIVIDLEAGVDPEHRQRIIDKAEELEKRYPNVTVIIAEEEE
B12: LC3A_3_1416 (protein)
chain: MEEAKKKALEALKKAGHSEETLKALNELVDLLEARGAEEEAKEVLELVLENKDISSELLLEVLNEAIELLTVKKLSPEEVIKELKEELRIARNEEEIIEL
B13: LC3A_3_1375 (protein)
chain: SEELIEETLAYLREKGKSEETLEAVRRAMEALAEKGYEEALKTFAELLKEMEDLPDEILLDFAEDVLEAVENEDLNEEELIEFIKEEARVARSEGEIIEL
B14: LC3A_free_8_2497 (protein)
chain: SRQEIVDRLLELIDELEEELEEKAKELGLSELDILDITLELGSLKAEIISNSDEPLEVIREELEEGLEEIIELTEELSEELEELAEEGAEKILEELEELE
B15: LC3A_28_1014 (protein)
chain: SHMEERVAALIAEIEAALAKGEYVVATLTITPEDSLEEVKAAMERVGKAALEAAKKGIVDVVVDLEKGVSQEKLDAVMEAADELEKKAPKLNVVIALEEE
B16: LC3A_free_0_2106 (protein)
chain: MTVVGEVLAITEKALTPEQLKKVKEEMEKIAKELEEEYGMKVEVTVKEVDGRTVFTLKFSKEGLSIEEAIEIVDEVADKLEEKLKELGADVTIYTSVYEE
B17: LC3A_17_544 (protein)
chain: MEELKKELEKLLKKLEELVKELEKYDPEKAKKLKKQLEEAKKLIKAGKLREAAELLAKAAREAADAFEKLEPKYGTKASVLAMEASGLELEAIRILLKLE
B18: LC3A_17_542 (protein)
chain: MEEIKKELEELLKKLEKLVEKLAEYDPEKAKKLKKKLEEAKKLIKAGKLKEAAELLAEAAREAAEAWEELEPEYGTEASVYAMEASGLELEAIGILLKLD
B19: LC3A_28_1074 (protein)
chain: SAVEEENEKILKEAKEAKEKGEPAVITIKIDESDTDEDIEKKLETIREVAEILKDVEGAAIIIDLEGEKALSRLDEVADLADELEEKYPNLTVIIALDDE
B20: LC3A_free_46_2358 (protein)
chain: YKAEIDIDLLHEDKEVLEKAVEEIEKAAREIAEKYGLKVEIEKEFEKLPDGSYYARIRITLEGEDKEKVEEAVNELINEIDKISKKYDVASIISYEIEEK
B21: LC3A_free_8_2524 (protein)
chain: SKQEFANKATEVLDELEEKLRKALEELGASRLDILEAEVLVGSIIAEVISLSDKEPEEQLKAIKEGLKDLVEELEKYKETVKKLADEALKKIEEIKKELE
B22: LC3A_147_445 (protein)
chain: VKVEVTIGVLMKNKPEVGDELVEKLRETAEAAGAEVEVEVEREKIDENTVYLLIKLTLTTETREAAEALANKVIDTVEEFAEKHKDEILGYIISVEISEA
B23: LC3A_127_188 (protein)
chain: EIEKLIKELLKELEKLSELLSSPDFDLEEAEKLAKKILKLAKELEKLDPRFKPLVEDAKELLKIIEEMKNASPAEQEELKEHALMLVEGMEIEALSLELK
B24: LC3A_free_46_2376 (protein)
chain: YKIEIDIYFSAMSKEKAEEMAEEIKKAAEEISKKTGVKIEVEVKIITDENGETWLEVKVTIEGEDKEKALKAATELIDKFDEIAEKHGVSLIISVEEIDE
B25: LC3A_59_2018 (protein)
chain: SEELEALRERLREAVDDIDAFVAIVREGLERFRDDPERVRALLRAAMDVIVEELGMDPEEAEKTLAEMLAIWETEPDKEEAIARVTELVRDTLLLTPIEE
B26: LC3A_free_8_2515 (protein)
chain: MNQEFANKATEILEELEEKLVELLKEKGASELDILEAELLIGSAIAEVISLSDKSPEEILKAIRESLEELVEELEEHREEVKELAEEALKKIEEKKKELE
B27: LC3A_3_1855 (protein)
chain: MEEIIEEALKLLKELGRSEETIEAARKLLEALKERGFEEAAKVLLEELKKLKNVSDEDLLEMFNELLKALEEEDLNEEEAIELIKSEARVLLNAEEIEEL
B28: LC3A_3_1647 (protein)
chain: PEEEVEETVELLREAGHSEETIEAFRETAEALLERGYEEALRVLIEETRELLDLPDEILLAMLEEVLRVIKEEDLSEEEVIEEIRRIARIARSEGEIIEL
B29: LC3A_free_39_2193 (protein)
chain: SAAETEKAKAELLALAAEAGEEAKKLAEEIIKLIGEDLEKLKKLLEALKKAKEAGVDVLEVLKEALELAKELKKQGKSKEEIFEEVLELIEDAINLIPID

Target: MAP1LC3A, Q9H492
Experiment: median log2 fold change of GCK-ALFA target abundance (FLAG IP / Myc IP barcode read proportion) (log2 ratio); each designed protein is fused to an ALFA-tag nanobody in HEK293 cells to bring the named protein to FLAG-tagged glucokinase (GCK); Myc marks an untargeted standard; higher = target protein stabilised (more abundant)
Conditions: target protein: 3xFLAG-MCP-GCK-ALFA reporter; HEK293 landing pad (RPLP)
Procedure: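 LABEL-seq trans screen in HEK293 landing-pad cells. Each de novo designed 100-aa effector handle, binding the indicated effector (E3 ligase, DUB or autophagy protein), is fused to a constant NbALFA target handle and induced with 2 ug/mL doxycycline. A FLAG-MCP-GCK-ALFA target and a Myc-MCP standard reporter were transfected, and after 48 h circRNA barcodes were recovered by anti-FLAG and anti-Myc IP and sequenced. The value is the median across barcodes (at least 3 per design) of log2(FLAG/Myc read-proportion ratio), with the two transfection replicates pooled. Negative values mean degradation and positive values mean stabilisation of the target.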

Binder	median log2 fold change
B1	0.258
B2	0.127
B3	-0.515
B4	0.409
B5	-0.0638
B6	-0.778
B7	0.0471
B8	-0.101
B9	-0.133
B10	-0.665
B11	0.104
B12	0.297
B13	0.306
B14	-0.679
B15	-0.297
B16	-0.0524
B17	0.0592
B18	-0.71
B19	0.0473
B20	-0.026
B21	-0.575
B22	-0.265
B23	0.156
B24	-0.231
B25	-0.587
B26	0.159
B27	0.224
B28	0.138
B29	0.242

— the supplement of paper PMC12632987
